# In all, about 39,000 compounds went through this assay and about 3,300 (8.5%) were called active. This excerpt belongs to a sample that is enriched for actives.
# Tested on: HepG2
# Assay: cytotoxicity call (relative viability < 0.9)
# Details: 10 µM
row,Structure (SMILES),cytotoxicity call
1,CN(C)C(=O)[C@@H]1[C@@H](CO)[C@@H]2Cn3c(ccc(C4=CCCC4)c3=O)[C@H]1N2S(=O)(=O)c1cn(C)cn1,inactive
2,C[C@H](CO)N1C[C@H](C)[C@@H](CN(C)Cc2cccc3c2OCCCO3)OCc2cnnn2CCCC1=O,inactive
3,C[C@@H]1CN([C@@H](C)CO)C(=O)c2cc(NC(=O)Nc3ccc4c(c3)OCO4)ccc2O[C@@H]1CN(C)Cc1ccc(C(F)(F)F)cc1,inactive
4,C[C@@H]1CCCCO[C@@H](CN(C)Cc2ccc(C(F)(F)F)cc2)[C@H](C)CN([C@@H](C)CO)C(=O)c2cc(NC(=O)Nc3ccc(F)cc3)ccc2O1,inactive
5,C[C@@H]1CN([C@@H](C)CO)C(=O)Cc2cc(NC(=O)Cc3ccccc3)ccc2O[C@H]1CN(C)Cc1ccc(Cl)c(Cl)c1,inactive
6,C[C@@H]1CN([C@@H](C)CO)C(=O)c2cc(NC(=O)Nc3ccc(F)cc3)ccc2O[C@@H](C)CCCCO[C@H]1CN(C)CC1CCCCC1,active
7,C[C@@H]1CN([C@@H](C)CO)C(=O)c2cc(NC(=O)Cc3ccccc3)ccc2O[C@@H](C)CCCCO[C@@H]1CN(C)Cc1ccc(C(F)(F)F)cc1,inactive
8,C[C@@H]1CN([C@@H](C)CO)C(=O)c2cc(NC(=O)Nc3ccc(C(F)(F)F)cc3)ccc2O[C@@H](C)CCCCO[C@@H]1CN(C)C(=O)CCCN(C)C,inactive
9,C[C@H](CO)N1C[C@H](C)[C@@H](CN(C)S(=O)(=O)c2cn(C)cn2)Oc2ccc(NC(=O)Cc3cn(C)c4ccccc34)cc2C1=O,inactive
10,C[C@@H]1CN([C@H](C)CO)C(=O)c2cc(NC(=O)Nc3cccc4ccccc34)ccc2O[C@H]1CN(C)C(=O)Nc1ccccc1,inactive
11,C[C@@H]1CN([C@@H](C)CO)S(=O)(=O)c2ccc(C#Cc3ccncc3)cc2O[C@@H]1CN(C)S(=O)(=O)c1ccccc1,active
12,COc1ccc(NC(=O)Nc2ccc3c(c2)C(=O)N([C@H](C)CO)C[C@@H](C)[C@@H](CN(C)S(=O)(=O)c2cccs2)OCCCC[C@H](C)O3)cc1,inactive
13,C[C@@H]1CN([C@H](C)CO)C(=O)c2cccc(NS(C)(=O)=O)c2O[C@@H]1CN(C)Cc1ccc2c(c1)OCO2,inactive
14,COc1ccc(C(=O)O)cc1,inactive
15,CC1(C)CC[C@]2(C(=O)O[C@@H]3O[C@H](CO)[C@@H](O)[C@H](O)[C@H]3O)CC[C@]3(C)C(=CC[C@H]4[C@@]5(C)CC[C@@H](O[C@@H]6O[C@H](C(=O)O)[C@@H](O[C@@H]7OC[C@@H](O)[C@H](O)[C@H]7O)[C@H](O[C@@H]7OC[C@](O)(CO)[C@H]7O)[C@H]6O)C(C)(C)[C@@H]5CC[C@]43C)[C@@H]2C1,inactive
16,C[C@H](CO)N1C[C@H](C)[C@@H](CN(C)S(=O)(=O)c2cn(C)cn2)Oc2ccc(N(C)C)cc2CC1=O,inactive
17,CC1Cc2ccccc2N1NC(=O)c1ccc(Cl)c(S(N)(=O)=O)c1 (stereo not given),inactive
18,CCO[C@H]1[C@H]2CC[C@@H]1N(C(=O)N(C)C)CCO2,inactive
19,Cc1ccc(S(=O)(=O)N(C)C[C@@H]2Oc3ncc(-c4ccncc4)cc3C(=O)N([C@H](C)CO)C[C@H]2C)cc1,inactive
20,CO[C@@H]1CN(C)C(=O)c2cc(NC(=O)C3CCCC3)ccc2OC[C@@H](C)N(C(=O)Nc2ccc(C(F)(F)F)cc2)C[C@H]1C,inactive
21,C[C@H](CO)N1C[C@H](C)[C@H](CN(C)S(=O)(=O)c2ccc(Cl)cc2)Oc2ccc(NS(=O)(=O)c3cn(C)cn3)cc2C1=O,inactive
22,C[C@H](CO)N1C[C@H](C)[C@H](CN(C)S(=O)(=O)c2cccs2)OCCCC[C@H](C)Oc2ccc(NC(=O)C3CCCCC3)cc2C1=O,inactive
23,O=c1[nH]c(=O)n([C@H]2C[C@H](O)[C@@H](CO)O2)cc1F,inactive
24,O=C(C[C@@H]1CC[C@@H]2[C@H](COC[C@H](O)CN2C(=O)Nc2cccc(Cl)c2)O1)NCCCN1CCOCC1,inactive
25,O=C(C[C@@H]1CC[C@H](NS(=O)(=O)c2ccc(F)cc2)[C@@H](CO)O1)N1CCC(Cc2ccccc2)CC1,inactive

row,Structure (SMILES),cytotoxicity call
1,COc1ccc2c3c([nH]c2c1)[C@H](CO)N(CC1CCCCC1)C[C@]13CN(C1)C(=O)Nc1cccc(c1)F,inactive
2,O=C(C[C@H]1CC[C@@H]2[C@H](COC[C@H](O)CN2S(=O)(=O)c2ccccc2)O1)N1CCOCC1,inactive
3,CS(=O)(=O)N1C[C@H](O)COC[C@H]2O[C@@H](CC(=O)NCc3ccccc3)CC[C@@H]21,inactive
4,COc1ccc(S(=O)(=O)Nc2ccc3c(c2)C(=O)N([C@H](C)CO)C[C@H](C)[C@H](CN(C)S(=O)(=O)c2cccs2)O3)cc1,inactive
5,C[C@H](CO)N1C[C@H](C)[C@@H](CN(C)Cc2ccc(-c3ccccc3)cc2)Oc2ccc(NC(=O)CCCCCC(=O)Nc3ccccc3N)cc2CC1=O,inactive
6,CO[C@@H]1CN(C)C(=O)c2cc(NS(C)(=O)=O)ccc2OC[C@H](C)N(C(=O)CN(C)C)C[C@@H]1C,inactive
7,C[C@@H]1CN([C@@H](C)CO)C(=O)c2cccc(NS(=O)(=O)c3ccc(F)cc3)c2O[C@@H]1CN(C)CC1CC1,inactive
8,CCOC(=O)C1=C(C)N[C@@]2(O)C[C@@H]1[C@H]1CO[C@@H]2O1,inactive
9,CC(C)C(=O)Oc1ccc(CO)cc1C(CCN(C(C)C)C(C)C)c1ccccc1.O=C(O)C=CC(=O)O (stereo not given),active
10,CC(C)CC#Cc1ccc2c(c1)O[C@H](CN(C)C(=O)C1CCOCC1)[C@@H](C)CN([C@H](C)CO)S2(=O)=O,inactive
11,C[C@H](CO)N1C[C@H](C)[C@H](CN(C)C(=O)C2CCCCC2)OCCCC[C@H](C)Oc2ccc(NC(=O)NC3CCCCC3)cc2C1=O,active
12,CCOC(=O)[C@H]1C/C=C/C[C@H](C(=O)OCC)C(=O)O[C@H]2[C@@H](OC)O[C@H](CO)[C@@H](OC(=O)Nc3cccc(F)c3)[C@@H]2OC1=O,active
13,C[C@H](CO)N1C[C@H](C)[C@H](CN(C)C(=O)c2ccncc2)Oc2cc(C#C[C@@H](C)O)ccc2S1(=O)=O,inactive
14,CCCCCCCCCCCCCCCC[N+](C)(C)CCN(Cc1ccc(OC)cc1)c1ncccn1,active
15,COC(=O)CCC(C)C1CCC2C3C(O)CC4CC(O)CCC4(C)C3CC(O)C12C (stereo not given),active
16,C[C@H]1CCCCO[C@@H](CN(C)Cc2ccc(C(=O)O)cc2)[C@@H](C)CN([C@@H](C)CO)C(=O)c2cc(NC(=O)Nc3ccc(F)cc3)ccc2O1,inactive
17,COc1cccc(C#Cc2ccc([C@@H]3[C@H]4CN(S(=O)(=O)c5ccccc5C)CC(=O)N4[C@H]3CO)cc2)c1,inactive
18,CN(C)CCCNC(=O)C[C@@H]1CC[C@H](NS(=O)(=O)c2ccccc2)[C@H](CO)O1,inactive
19,COC1CC(OC2C(C)=CCC3CC(CC4(CCC(C)C(C5CCCCC5)O4)O3)OC(=O)C3C=C(C)C(=NO)C4OCC(=CC=CC2C)C34O)OC(C)C1O (stereo not given),active
20,COc1ccc(C(=O)CC(=O)c2ccc(C(C)(C)C)cc2)cc1,inactive
21,C[C@H]1CN([C@@H](C)CO)C(=O)c2cc(NC(=O)Nc3cccc4ccccc34)ccc2O[C@H]1CN(C)C(=O)Nc1cccc2ccccc12,inactive
22,CC1(C)OC2CC3C4CC(F)C5=CC(=O)C=CC5(C)C4C(O)CC3(C)C2(C(=O)CO)O1 (stereo not given),inactive
23,C[C@@H]1CN([C@@H](C)CO)C(=O)c2c(c3ccccc3n2C)-c2ccccc2CO[C@@H]1CN(C)C(=O)NC1CCCCC1,inactive
24,C[C@@H]1CN([C@@H](C)CO)C(=O)Cc2cc(NC(=O)Nc3cccc4ccccc34)ccc2O[C@@H]1CN(C)CC1CCCCC1,active
25,C[C@H]1CN([C@@H](C)CO)C(=O)CCCn2cc(nn2)CO[C@H]1CN(C)C(=O)Nc1ccccc1C(F)(F)F,inactive

row,Structure (SMILES),cytotoxicity call
1,C[C@H](CO)N1C[C@H](C)[C@@H](CN(C)C(=O)Nc2ccc(F)cc2)OCc2ccccc2-c2c(n(C)c3ccccc23)C1=O,inactive
2,C[C@@H]1CCCCO[C@H](CN(C)C(=O)Nc2ccc3c(c2)OCO3)[C@H](C)CN([C@H](C)CO)C(=O)c2cc(NC(=O)Nc3ccccc3)ccc2O1,inactive
3,Cc1ccc(S(=O)(=O)N(C)C[C@@H]2Oc3ccc(NS(=O)(=O)c4ccc(F)cc4)cc3C(=O)N([C@@H](C)CO)C[C@H]2C)cc1,inactive
4,Cc1noc(C)c1NC(=O)Nc1ccc2c(c1)CC(=O)N([C@H](C)CO)C[C@@H](C)[C@@H](CN(C)C(=O)NC(C)C)O2,inactive
5,O=C(C[C@@H]1CC[C@H](NS(=O)(=O)c2ccc(F)cc2)[C@H](CO)O1)N1CCC(Cc2ccccc2)CC1,inactive
6,Cn1c(=O)c2c(nc3n2CC=NN3)n(C)c1=O,inactive
7,C[C@@H]1CCCCO[C@H](CN(C)Cc2ccc3c(c2)OCO3)[C@@H](C)CN([C@H](C)CO)C(=O)c2cc(NC(=O)c3ccccc3)ccc2O1,inactive
8,C[C@@H]1COC(=O)[C@@H](NC(=O)OCC2c3ccccc3-c3ccccc32)CC=CC[C@H](CC(=O)NCCO)C(=O)N1,inactive
9,CN1C(=O)c2cc(NC(=O)Cc3cccs3)ccc2OC[C@H]2O[C@H](CC(=O)NCCCN3CCOCC3)CC[C@H]21,inactive
10,C[C@@H]1CCCCO[C@H](CN(C)Cc2ccccc2)[C@H](C)CN([C@H](C)CO)C(=O)c2cc(NC(=O)c3ccccc3)ccc2O1,inactive
11,CC1=CC2(CO)C(=O)[C@]3(CO3)C1[C@H]1[C@]2(C)C=C(CO)C(=O)[C@]12CO2 (stereo not given in full),inactive
12,C[C@@H]1CCCCO[C@H](CN(C)CC2CCCCC2)[C@H](C)CN([C@H](C)CO)C(=O)c2cc(NC(=O)Nc3ccc(C(F)(F)F)cc3)ccc2O1,active
13,C[C@@H]1CCCCO[C@@H](CN(C)C(=O)Cc2ccccc2)[C@H](C)CN([C@H](C)CO)C(=O)c2cc(NC(=O)Nc3ccccc3)ccc2O1,inactive
14,C=C(C(=O)O)[C@@H](CCCCCCOC(=O)C(=O)OCCCCCC[C@@H](C(=C)C(=O)O)C(=O)O)C(=O)O,inactive
15,C[C@H](CO)N1C[C@H](C)[C@H](CN(C)Cc2ccc(Oc3ccccc3)cc2)Oc2ccc(NC(=O)Cc3ccccc3)cc2C1=O,inactive
16,C[C@H](CO)N1C[C@H](C)[C@@H](CN(C)S(=O)(=O)c2cn(C)cn2)Oc2cc(Br)ccc2S1(=O)=O,inactive
17,O=C(C[C@@H]1C=C[C@@H](NC(=O)C2CC2)[C@H](CO)O1)NCCCN1CCOCC1,inactive
18,NCC[S@@](=O)c1c(-c2ccc(F)cc2)[nH]c2ccccc12,inactive
19,Cc1ccc(S(=O)(=O)N(C)C[C@H]2OCCCC[C@H](C)Oc3ccc(NC(=O)C4CCCCC4)cc3C(=O)N([C@H](C)CO)C[C@H]2C)cc1,inactive
20,COc1ccc(S(=O)(=O)Nc2ccc3c(c2)C(=O)N([C@H](C)CO)C[C@H](C)[C@@H](CN(C)S(=O)(=O)c2ccc(Cl)cc2)OCCCC[C@@H](C)O3)cc1,active
21,C[C@@H]1CCCCO[C@@H](CN(C)Cc2ccc(C(F)(F)F)cc2)[C@@H](C)CN([C@@H](C)CO)C(=O)c2cc(NC(=O)Nc3ccccc3)ccc2O1,inactive
22,C[C@@H]1CCCCO[C@@H](CN(C)Cc2ccc(Cl)c(Cl)c2)[C@H](C)CN([C@H](C)CO)C(=O)c2cc(NS(=O)(=O)c3ccccc3)ccc2O1,active
23,COc1ccc(CN(C)C[C@H]2OCCCC[C@@H](C)Oc3ccc(NC(=O)C4CCCCC4)cc3C(=O)N([C@@H](C)CO)C[C@H]2C)cc1,inactive
24,C[C@@H]1CN([C@@H](C)CO)C(=O)c2cccc(NC(=O)Nc3ccccc3)c2O[C@@H]1CN(C)Cc1ccc(-c2ccccc2)cc1,active
25,C[C@H]1CN([C@@H](C)CO)C(=O)Cc2cc(NC(=O)Nc3cccc4ccccc34)ccc2O[C@@H]1CN(C)Cc1ccc(-c2ccccc2)cc1,inactive

# — the antibiotic and cytotoxicity screens of Wong et al. (2023)
